Source: PubChem BioAssay (National Center for Advancing Translational Sciences (NCATS))
Compounds with a hit are over-represented: about 2.4% of the library has one in this group of screens.
Prx2 Sm inh = blocks S. mansoni peroxiredoxin 2 enzymatic activity. S. mansoni Prx2 activity coupled to TGR/GSH (TGR is thioredoxin glutathione reductase), NADPH fluorescence loss, qHTS. Potency, µM. 0.07% of 65,000 active
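Prx2 inhibition was measured as reduced NADPH consumption when electrons flowed from NADPH through TGR and glutathione to Prx2 and H2O2. Plates were read kinetically over 8 min; enzyme reagents were held at 4 deg C during dispensing.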
Anthrax LT inh = blocks cellular internalization of anthrax lethal toxin | 0.67% of 70,000 active | Potency, µM (doses to about 40 µM), for the others: at the top dose activity change, negative = inhibition, most hits filed as inhibitors | Cells, anthrax lethal toxin internalization, FRET ratio (460/530); note: % is set by controls: 0 for no effect and ±100 for the full control effect; nearly all actives have a fitted effect of over 50% in size
AmpC nodet inh = AmpC beta-lactamase inhibition, detergent-free assay. P00811. AmpC nitrocefin hydrolysis, absorbance 480 nm, no detergent. 1.8% of 71,000 active. Potency, µM (highest dose often 28.7 µM), without a hit: at the top dose activity change, negative = inhibition. AID 585; note: % of control where 0% means no effect
Target sequence (P00811 whole entry, looked up): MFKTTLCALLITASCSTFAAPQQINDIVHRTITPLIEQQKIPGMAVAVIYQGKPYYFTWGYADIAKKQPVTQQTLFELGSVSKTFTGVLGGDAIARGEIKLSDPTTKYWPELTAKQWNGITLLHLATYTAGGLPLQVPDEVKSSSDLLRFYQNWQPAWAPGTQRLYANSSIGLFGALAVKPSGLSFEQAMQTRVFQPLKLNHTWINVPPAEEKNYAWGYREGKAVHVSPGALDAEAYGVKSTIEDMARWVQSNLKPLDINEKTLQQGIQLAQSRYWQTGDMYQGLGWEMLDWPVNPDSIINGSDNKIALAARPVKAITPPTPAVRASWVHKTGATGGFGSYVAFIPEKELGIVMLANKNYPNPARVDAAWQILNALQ
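AmpC in 20 mM phosphate buffer pH 7.0 was preincubated 15 min at room temperature with compounds. Nitrocefin (800 uM stock) was then added and hydrolysis followed at 480 nm every 20 s for 4 min.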
AmpC inh det = inhibitors of E. coli AmpC beta-lactamase with detergent; P00811; purified AmpC, nitrocefin hydrolysis with detergent; Potency, µM (top dose mostly 28.7 µM), for the others: at the top dose activity change, negative = inhibition; 0.09% of 71,000 active; active = well fitted curve in the direction sought with a large enough effect; inconclusive = small, poorly fitted or top-dose-only effect; note: % is set by controls: 0 for no effect and ±100 for the full control effect
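E. coli AmpC (5.3 nM) in 20 mM phosphate pH 7.0 with 0.01% Triton X-100, preincubated 15 min RT with compound; nitrocefin (2 uL of 800 uM stock) hydrolysis followed by 480 nm absorbance every 20 s over 4 min.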
Active calls of the source: *; ? = inconclusive; / = no result given; [ ] = dose if it differs, or a comment. Unless noted, calls come from the whole dose curve. Potency is the fitted concentration of half-maximal effect.

SMILES	Prx2 Sm inh	Anthrax LT inh	AmpC nodet inh	AmpC inh det
C=N[C@H](C(=O)N[C@@H]1C(=O)N2[C@@H]1SC(C)(C)[C@@H]2C(=O)O)c1ccccc1	>57	?	0.126µM*	0.158µM*
CCCC/C=C/C(NC(=O)c1ccccc1)c1ccccc1 (stereo not given)	>57	?	-12.7%	-2.1%
COc1cccc(-c2nc(N3CCNCC3)c3ccccc3n2)c1	>57	-7.1%	40.2%	11.6%
Oc1ccc(-c2nc(-c3ccc(O)c(O)c3)cs2)cc1	/	12.6µM*	-23.5%	1.0%
O=C(CC(=O)c1cc(Cl)ccc1O)c1ccccc1	/	7.94µM*	-2.4%	8.4%
CCOC(=O)N1CCC(NC(=O)CN2C(=O)CCSc3ccccc32)CC1	>57	3.8%	3.98µM*[single pt active]	11.3%
CCCCN1C(=O)C(O)(CC(=O)c2ccco2)c2cc(Br)ccc21 (stereo not given)	>57	?	2.51µM*[single pt active]	11.9%
Cc1ccc(N2C(=O)c3ccccc3C2Nc2cccnc2)nc1 (stereo not given)	>57	-6.6%	3.98µM*[single pt active]	10.9%
COc1ccccc1CCn1c(=O)c(C)nc2cncnc21	>57	-6.9%	45.0%	-2.1%
CC(=O)C1=C(O)[C@@H]2[C@@H]3c4c[nH]c5cccc(c45)C[C@@H]3C(C)(C)N2C1=O	>57	-4.0%	0.9%	-3.9%
CN(Cc1ccco1)c1ncnc2ccc(-c3ccccc3C#N)cc12	>57	?	71.8%	7.9%
C[C@H](Oc1ccccc1)C(=O)N[C@@H]1C(=O)N2[C@@H]1SC(C)(C)[C@@H]2C(=O)O	>57	11.8%[3.58 µM]	0.251µM*	0.631µM*
Cc1ccc(NC(=O)c2cc(C)on2)cc1	>57	-25.2%	-14.5%	1.7%
N[C@H](C(=O)N[C@@H]1C(=O)N2C(C(=O)O)=C(Cl)CS[C@@H]12)c1ccccc1	>57	8.3%[3.58 µM]	-10.6%[12.8 µM]	-5.7%[12.8 µM]
C#C[C@H](N)CCC(=O)O	>57	-0.2%	-0.1%	-0.3%
Cc1cc(/C=N/n2cnnc2)c(C)n1-c1ccc(OCc2ccc(F)cc2)cc1	>57	12.6µM*	99.4%	-2.8%
COC(=O)C(C)Sc1nnc(Cc2cc(=O)[nH]c(=O)[nH]2)n1-c1cccc(OC)c1 (stereo not given)	>57	0.2%	3.98µM*[single pt active]	13.0%
FC(F)(F)c1ccccc1-c1ccc2ncnc(NC3CC3)c2c1	>57	3.8%	60.6%	7.4%
CCCN1C(=O)c2ccc(C(=O)NCc3ccco3)cc2C1=O	>57	-6.0%	6.4%	-0.7%
COc1cccc(-c2nn(C)c3sc(C(=O)N4CCOCC4)cc23)c1	>57	18.6%	136.0%	1.0%
O=c1c(-c2ccccc2)nc2cnc(N3CCOCC3)nc2n1Cc1ccc(F)cc1	>57	?	14.0%	-1.2%
CCCc1cc(C(=O)Nc2cc(Br)ccc2O)no1	>57	?	15.8µM*[single pt active]	6.4%
CC(=O)OC[C@@H]1O[C@H](CCO/N=C(\C)CCN2CCc3nc(-c4ccccc4)c(-c4ccccc4)cc3C2)C=C[C@@H]1OC(C)=O	/	-3.9%[8 µM]	/	/
CC(C)CNC(=O)O	>57	?	2.7%[5.75 µM]	-3.9%[5.75 µM]
c1ccc(CCCN2CCN(CCOC(c3ccccc3)c3ccccc3)CC2)cc1	>57	25.1µM*	70.5%	-0.3%
SMILES	Prx2 Sm inh	Anthrax LT inh	AmpC nodet inh	AmpC inh det
NC(=O)CN1CCN(C(=O)Nc2ccccc2)CC1	>57	-10.7%	3.98µM*[single pt active]	15.1%
O=c1onc2cnc3ccccc3n12	>57	?	5.8%	-0.2%
Cc1ccc2oc(=O)c3cc(C(=O)N4CCN(c5ncccn5)CC4)sc3c2c1	>57	-16.2%	3.98µM*[single pt active]	10.7%
Cc1cccc(NS(=O)(=O)c2ccc(C)c(C(=O)OCC(=O)Nc3cc(C)on3)c2)c1	>57	?	10µM*	-5.6%
Cc1ccc(N2C(=O)c3ccc(C(=O)NCCN4CCOCC4)cc3C2=O)cc1	>57	-21.2%	52.9%	-2.4%
NC(N)=NC(N)=Nc1ccc(C(=O)O)cc1	>57	-6.9%[8 µM]	-6.3%[5.75 µM]	-5.2%[5.75 µM]
CCn1cc(C(=O)NCCCN2CC(C)CC(C)C2)c(=O)c2cc(S(=O)(=O)N(C)C)ccc21 (stereo not given)	>57	-19.4%	3.16µM*[single pt active]	12.8%
Cc1cc(N2CCCN(C)CC2)nc2cc(Cl)ccc12	/	10µM*	37.1%	5.8%
Cc1cc(C)n(-c2nc3ccccc3nc2N2CCN(S(=O)(=O)c3ccc(F)c(C)c3)CC2)n1	>57	15.2%	71.8%	-2.1%
CCCC/C=C/C(NC(=O)c1ccc(C(F)(F)F)cc1)c1ccccc1 (stereo not given)	>57	-29.7%	15.8µM*[single pt active]	1.8%
COc1ccccc1CN1CC2(CCN(C(=O)c3cnccn3)CC2)C1	>57	1.4%	-13.0%	0.8%
CN1CCCC[C@@H]1CCN1c2ccccc2Sc2ccc(S(C)=O)cc21 (stereo not given in full)	>57	-1.3%[8 µM]	-1.8%[5.75 µM]	-1.6%[5.75 µM]
OCCN1CCN(c2ncnc3c2sc2nc(N4CCOCC4)c4c(c23)CCC4)CC1	>57	10µM*	43.0%	-1.3%
O=C(Nc1nc(-c2cccs2)cs1)c1ccc(S(=O)(=O)N2CCCC2)cc1	>57	?	12.6µM*	2.0%
CC(C)(C)C(=O)[C@H]([C@@H](c1ccccc1)N1CCOCC1)N1CCOCC1	>57	3.2%[8 µM]	9.3%[5.75 µM]	-1.8%[5.75 µM]
C=C1CC[C@H](O)C/C1=C/C=C1\CCC[C@]2(C)[C@H]1CC[C@H]2[C@@H](C)/C=C\[C@@H](C)C(C)C	>57	?	43.5%[12.8 µM]	-5.4%[12.8 µM]
CCN1CCCC1CNC(=O)c1cc2c(-c3ccc(Cl)cc3)nn(C)c2s1 (stereo not given)	>57	3.98µM*	3.98µM*[single pt active]	13.8%
CC(=O)c1ccc(OCC(O)CN2CCOCC2)cc1 (stereo not given)	>57	-14.0%	3.98µM*[single pt active]	8.2%
O=C(/C=C\c1ccc(O)cc1)c1ccc(O)cc1O	/	-10.4%	-18.3%	2.1%
O=C(COC(=O)c1ccc(Br)o1)Nc1nc2ccccc2s1	/	0.4%	5.01µM*	1.0%
Cc1ccc(OCc2nc(-c3ccccc3)no2)c(C)c1	/	?	-10.0%	2.5%
COC(=O)CSCc1nc2ccccc2[nH]c1=O	>57	5.6%	3.98µM*[single pt active]	22.1%
Cc1cc2nc(SCC(=O)Nc3nonc3C)c3c(c2cc1C)CCCC3	>57	-16.8%	12.6µM*	1.3%
Cn1c(=O)c(=O)n(C)c2cc(S(=O)(=O)CCC(=O)N3CCOCC3)ccc21	>57	-10.3%	3.98µM*[single pt active]	12.4%
Cc1cccc2ccccc12	/	-7.3%	-1.1%	7.6%
SMILES	Prx2 Sm inh	Anthrax LT inh	AmpC nodet inh	AmpC inh det
C#CCOC(=O)NC(/C=C/CCCC)c1ccccc1 (stereo not given)	>57	-16.8%	12.9%	-3.0%
CN1[C@@H]2CC[C@H]1CC(O[C@@H](c1ccccc1)c1ccc(Cl)cc1)C2 (stereo not given in full)	>57	10µM*	99.0%	4.8%
COc1ccc(S(=O)(=O)Cc2ccc(C(=O)NC3CCCC3)o2)cc1	>57	-8.6%	3.98µM*[single pt active]	14.9%
CS(=O)(=O)N1CCc2cc(-c3csc(NC(=O)Cc4cccs4)n3)ccc21	>57	12.6µM*	?	1.1%
O=C(Cn1ncc2c1-c1ccccc1OC2)N(Cc1ccco1)C1CCCCC1	>57	-11.0%	81.2%	10.8%
CCOc1ccc(-n2c(Cc3cc(=O)[nH]c(=O)[nH]3)nnc2SC(C)C(=O)OC)cc1 (stereo not given)	>57	-7.8%	24.5%	10.0%
